Assay results taken from PubChem BioAssay.

Columns and labels:
[1] = test system: Botulinum neurotoxin type F light chain protease (Clostridium botulinum); test: Clostridium botulinum type F light chain protease inhibitors, microsphere substrate cleavage, validation (AID 588459); conditions: multiplex microsphere protease substrate cleavage assay, flow cytometry; at 10 µM; active compounds read high
[2] = target: Botulinum neurotoxin type A (Clostridium botulinum) (UniProt P0DPI0); test: BoNT/A light chain protease inhibitors, biochemical, multiplex microsphere flow cytometry, validation set (AID 588460); conditions: at 10 µM, active compounds read high
[3] = target: Lethal factor (Bacillus anthracis) (UniProt P15917); test: Bacillus anthracis lethal factor inhibition, microsphere flow cytometry protease assay, validation at 10 µM (AID 588461); conditions: multiplex microsphere protease cleavage assay, active compounds read high

Measured: inhibition

CC1=CC(C)(C)N2C(=O)C3(NCCc4c3[nH]c3ccccc43)c3cc(C)cc1c32 (centres undefined)
inactive: [1] -0.9% | [2] -2.5% | [3] 0.2%

COc1ccc(NC(=O)CC2C(=O)N(C)C(=S)N2Cc2ccncc2)cc1 (centres undefined)
inactive: [1] -2.7% | [2] -1.6% | [3] -9.6%

CC(C)CCC1(CCNC(C)c2cccs2)CCOC(C)(C)C1 (centres undefined)
inactive: [1] -3.5% | [2] -0.9% | [3] -5.3%

CC(=O)OCC(=O)[C@H]1CC[C@H]2[C@@H]3CCC4=CC(=O)CC[C@]4(C)[C@H]3CC[C@]12C
inactive: [1] -5.8% | [2] -1.1% | [3] -5.7%

CCOc1ccc(C(=O)N2CCCC2C(=O)O)cc1 (centres undefined)
inactive: [1] -1.3% | [2] 0.5% | [3] 1.5%

CC(=O)N1CCN(c2ccc(NC(=O)/C=C/c3ccccc3)cc2)CC1
inactive: [1] 4.3% | [2] -0.3% | [3] -2.2%

COc1ccc(C2C3=C(OC(C)=O)c4ccccc4C3=Nc3c2c(=O)n(C)c(=O)n3C)cc1 (centres undefined)
inactive: [1] 4% | [2] 0.1% | [3] 2.9%

CC12CCC(C(=O)NCc3ccccn3)(OC1=O)C2(C)C (centres undefined)
inactive: [1] -1.4% | [2] -1.3% | [3] 3%

COc1cccc2c1C(=O)O/C2=C/c1ccc2c(c1)OCO2
inactive: [1] -0.9% | [2] -0.8% | [3] 2.1%

Cn1c(=O)[nH]c(=O)c2c1ncn2CCN1CCOCC1
inactive: [1] 3.5% | [2] -1.5% | [3] -2.5%

C[N+]1(C2CCC3CCCC2C3O)CCCCC1 (centres undefined)
inactive: [1] 1.7% | [2] 2.4% | [3] -3.7%

O=C(NCC1CCCO1)c1ccc(OC2CCN(C(=O)C3CC3)CC2)cc1 (centres undefined)
inactive: [1] 0.8% | [2] 0.5% | [3] -2.8%

CCOC(=O)c1ccc(N2C(=O)C(CC(=O)NC)N(CCc3ccc(OC)c(OC)c3)C2=S)cc1 (centres undefined)
inactive: [1] -0.6% | [2] -0.4% | [3] -10.1%

COc1ccc(C(=O)NCc2cccnc2)cc1
inactive: [1] -1.8% | [2] 0% | [3] -4.9%

CC(=O)NC1C(OCCOc2ccc(Cl)cc2Cl)OC(COC(C)=O)C(OC(C)=O)C1OC(C)=O (centres undefined)
inactive: [1] -1.5% | [2] -0.3% | [3] -0.7%

COc1cccc(N2C(=O)[C@H]3C(C(=O)c4cnccn4)=NN[C@H]3C2=O)c1
inactive: [1] 3% | [2] -0.2% | [3] 4.8%

COc1cccc(OC)c1C(=O)NCCSC1CCCCC1
inactive: [1] 1.4% | [2] 0% | [3] 5.6%

CC1(c2ccccc2)CC(C)(C)N2C(=O)C(=O)c3cccc1c32 (centres undefined)
inactive: [1] 0.5% | [2] 1.2% | [3] -0.4%

CC(=O)NS(=O)(=O)c1ccc(N)cc1
inactive: [1] 0.7% | [2] 1% | [3] 4.5%

CC(=O)OC[C@H]1O[C@@H](n2ncc(=O)[nH]c2=O)[C@H](OC(C)=O)[C@@H]1OC(C)=O
inactive: [1] -0.5% | [2] -0.3% | [3] 3.7%

O=C(Nc1cccc(Cl)c1)N1CCN2C(=O)c3ccccc3C12c1ccccc1 (centres undefined)
inactive: [1] -3.9% | [2] -0.1% | [3] -4.4%

c1ccc(Cn2ncc3c(Nc4ccccc4)ncnc32)cc1
inactive: [1] 1.6% | [2] -1.4% | [3] -0.5%

CC(C)(C)OC(=O)COc1cc(OCC(=O)OC(C)(C)C)c2c(=O)cc(-c3ccccc3)oc2c1
inactive: [1] 1.4% | [2] 0.8% | [3] -7.2%

O=C(COc1ccc2c(-c3ccccc3)cc(=O)oc2c1)NCc1cccs1
inactive: [1] -0.2% | [2] -0.1% | [3] -6%

COc1cc2nc(N3CCN(C(=O)C4COc5ccccc5O4)CC3)nc(N)c2cc1OC (centres undefined)
inactive: [1] -0.3% | [2] 0% | [3] -2.9%

CCN(CCCc1ccccc1)CCCc1ccccc1
inactive: [1] 1% | [2] -0.4% | [3] -2.4%

CN(C)CCCNc1ncnc2c1cnn2-c1ccccc1
inactive: [1] 0.3% | [2] -0.3% | [3] -4%

CCCC(=O)O[C@]1(C(=O)COC(C)=O)CC[C@H]2[C@@H]3C[C@H](F)C4=CC(=O)C=C[C@]4(C)[C@@]3(F)[C@@H](O)C[C@@]21C
inactive: [1] -1.4% | [2] 0.4% | [3] -0.6%

CN(C)CCOC(=O)C(c1ccccc1)C1(O)CCCC1 (centres undefined)
inactive: [1] 2.3% | [2] -0.3% | [3] -6%

CN(C(=O)C(Cl)Cl)c1ccc(OC(=O)c2ccco2)cc1
inactive: [1] 1.7% | [2] 0.7% | [3] -0.8%

O=C(NCc1ccc(N2CCCC2=O)cc1)c1ccc(F)cc1
inactive: [1] 5.2% | [2] -0.6% | [3] -3.8%

COCCOC(=O)C1=C(C)NC(C)=C(C(=O)OC(C)C)C1c1cccc([N+](=O)[O-])c1 (centres undefined)
inactive: [1] -2.2% | [2] -0.7% | [3] -4.8%

O=c1oc2c(CN3CCCCC3)c(O)ccc2c2c1CCCCC2
inactive: [1] 4.3% | [2] 0.5% | [3] 1.1%

COc1ccc(OC)c(-n2c(Cn3c(-c4ccccn4)nc4ccccc43)n[nH]c2=S)c1
inactive: [1] -3.4% | [2] -0.4% | [3] -0.7%

C[N+](C)(C)CCCC(=O)c1ccc2c(c1)OCO2
inactive: [1] -4% | [2] -1.8% | [3] -6%

COc1ccc(C(=O)C2CCCCC2=O)cc1 (centres undefined)
inactive: [1] 1.5% | [2] 0.2% | [3] -1.2%

OC(CCCN1CCC(O)(c2ccc(Cl)cc2)CC1)c1ccc(F)cc1 (centres undefined)
inactive: [1] -1.7% | [2] 1.7% | [3] -4.8%

Cc1[nH]nc(-c2ccc(O)cc2O)c1Oc1ccccc1
inactive: [1] 0.6% | [2] -0.4% | [3] -5.3%

Nc1ncnc2c1ncn2C1OC(CO)C(O)C1O (centres undefined)
inactive: [1] 14.6% | [2] -0.2% | [3] 2%

COc1cc(C(=S)N(C)C)ccc1O
inactive: [1] -3.2% | [2] -0.9% | [3] -2%

O=C(NC1CCCCC1)c1cc2nc(-c3ccco3)cc(C(F)(F)F)n2n1
inactive: [1] 2.6% | [2] 1.2% | [3] 0.5%

CSCCC(NC(=O)OC(C)(C)C)C(=O)Oc1ccc2c(=O)c(-c3ccc4c(c3)OCCO4)coc2c1 (centres undefined)
inactive: [1] -0.4% | [2] -0.4% | [3] -1.7%

CN1CCN(CCCN2c3ccccc3Sc3ccc(Cl)cc32)CC1
inactive: [1] -3.9% | [2] -3.2% | [3] -10.3%

N=C1C(c2ccccc2)=C(O)CN1CCCO
inactive: [1] -2.6% | [2] -1.3% | [3] -5%

CCOc1ccc(N2C(=O)CNC2=S)cc1
inactive: [1] -1.7% | [2] -1.5% | [3] -3.8%

Cc1cc(=O)oc2cc(OC(C)C(=O)NCC3CCCO3)ccc12 (centres undefined)
inactive: [1] 3% | [2] 0.9% | [3] -4.8%

CCc1cn([C@H]2C[C@H](O)[C@@H](CO)O2)c(=O)[nH]c1=O
inactive: [1] -0.5% | [2] -2.2% | [3] 1.6%

Nc1nnc(-c2cccc(Cl)c2Cl)c(N)n1
inactive: [1] 1.3% | [2] 0.8% | [3] -5.9%
